Assay results from ChEMBL document CHEMBL3988442, “University of Dundee, Small-Polar-MMV Screening Library” (2021).
Hit rate of the full screen: of about 69,000 compounds, about 950 (1.4%) showed an effect of 50% or more. This is one part of a sample in which strong results are shown more often than they occur.

test system: Mycobacterium tuberculosis; assay: Cornell M. t heat shock assay; type: functional, organism-based; set-up: dose or concentration left out as unconfirmed; note: in the data most compounds retested in dose-response had high values

SMILES | Percent Effect [%]
Cc1cc(N2CCN(Cc3ccnn3C)CC2)cc(C2CCCN2)n1.Cl (stereo unspecified) | -17.02
Cl.c1cnc(Nc2cncc(C3CCCN3)n2)cn1 (stereo unspecified) | 54.88
CCn1c(C2CCCN2Cc2noc(C(C)(C)C)n2)nc2ccccc21 (stereo unspecified) | 50.31
C/N=C1/c2cc3cc(OC)ccc3n2CCN1Cc1ccccc1.Cl | -17.35
Cn1cncc1C(=O)N1CCOC2(COCCN(CC3CC3)C2)C1.O=C(O)C(F)(F)F (stereo unspecified) | 41.2
COCCN1CCc2c(cnc(-c3ccccc3)c2C(=O)O)C1.O=C(O)C(F)(F)F | -9.252
Cc1ccc(C(N)c2cccc(S(C)(=O)=O)c2)c(C)c1.Cl (stereo unspecified) | 1.87
O=C(Cn1cccnc1=O)NC(Cc1cccs1)c1ccccn1 (stereo unspecified) | -7.839
CC(C)NC(=O)CCC(=O)N1CCC(c2noc3cc(F)ccc23)CC1 | 74.12
O=C(O)Cn1ccc(=O)c2cc(F)ccc21 | 12.91
O=C(NC[C@H]1OC[C@@H]2CCN(Cc3ccco3)C[C@@H]21)c1ccnnc1.O=C(O)C(F)(F)F | -10.06
Cc1ccc(C(=O)N2CCC3(CC2)CC(N2CCOCC2)C3)cc1.O=C(O)C(F)(F)F | 4.537
OC1(CN2CCOC(CNc3cccnn3)C2)CCCCC1 (stereo unspecified) | 9.895
O=CO.c1cc2nccc(CC3CCCN(C4CCOCC4)CC3)c2cn1 (stereo unspecified) | -0.8025
CCCc1nc(N2CCCCCC2)c2c(n1)c(C)nn2CC | 50.35
CCOC(=O)C1CCN(C(=O)c2cc(Br)ccc2-n2cnnn2)CC1 | 2.973
COc1ccnc(CN2CCCC(CCc3ccccc3)C2)c1OC (stereo unspecified) | 22.56
CCCc1nc(N2CCCN3CCC[C@H]3C2)c2cnn(C)c2n1 | -9.904
CC(=O)N1N=C(c2ccccc2)OC1C(=O)NCCOc1ccccc1 (stereo unspecified) | 46.95
Cc1cccc(CN2CCOCC3(CCN(C4CCOCC4)C3)C2)c1.O=C(O)C(F)(F)F.O=C(O)C(F)(F)F (stereo unspecified) | -7.998
CCn1c(Cn2cncn2)nnc1C1CCN(C[C@H]2[C@@H]3CNC[C@@H]32)CC1 | -28.34
COCCCNC(=O)CN(C)C(=O)c1cc(C)ccc1O | 5.458
COc1cc(N2CC[C@@H](O)[C@@H]2Cc2cccnc2)ncn1.O=C(O)C(F)(F)F | 0.6687

SMILES | Percent Effect [%]
CNC(=O)C1CN(c2ccc(F)cc2)CCN1.Cl (stereo unspecified) | -9.726
CCn1ncc2c1CN(C(=O)Cc1cccs1)CC2COC.O=C(O)C(F)(F)F (stereo unspecified) | 1.467
CN(CCOc1cccc(F)c1)CC(=O)Nc1ccncc1 | -17.11
Cc1cccc(CN(Cc2ccccn2)S(=O)(=O)N(C)C)c1 | -11.53
Cc1nc(C2CCN(Cc3ncc[nH]3)CC2)no1.O=CO | -19.83
COc1ccc(-c2nnc(SC(C)C(=O)NCC(C)C)[nH]2)c(OC)c1 (stereo unspecified) | 21.58
Cc1cccc(-c2ccc(C(=O)N3CCN(C(C)C)CC3)c(=O)[nH]2)c1 | 7.848
Cc1ccc(CN2CCC3(CCC(C(=O)N(C)C)O3)CC2)o1.O=C(O)C(F)(F)F (stereo unspecified) | -7.412
N#CCCN(Cc1cccnc1)C(=O)c1ccc(OCC2CC2)cc1 | 6.663
CC(C)Oc1ccc(CNC(=O)C2CCS(=O)(=O)C2)cn1 (stereo unspecified) | -25.56
CSc1ccc(-c2cc(CN)nc3ccnn23)cc1.Cl | 4.059
Cc1cccc(N2CCC3(CCCN(C(=O)c4cccnc4)C3)C2)n1.O=C(O)C(F)(F)F.O=C(O)C(F)(F)F (stereo unspecified) | -32.42
C=C1C(C)(C)[C@H]2CC[C@]1(C(=O)N1CCC(n3cc(CO)nn3)CC1)C2 | 11.02
Cc1ccc(-c2cn[nH]c2C2CCCN(c3ncccn3)C2)cc1 (stereo unspecified) | -0.9903
CN1C[C@H]2C[C@H](C(=O)Nc3cccnc3)[C@@H](C1)O2 | -0.0821
Cc1nn(C)cc1CN1CCCC1c1cccc(Nc2nccs2)n1 (stereo unspecified) | 99.7
COc1ccc(F)c(CN(CCCn2ccnc2)Cc2ccc(C)s2)c1.O=C(O)CC(O)(CC(=O)O)C(=O)O | 102.4
CC(=O)Nc1ccc(OCc2noc(C(=O)N3CCCCCC3)n2)cc1 | 51.07
O=C(C1CCC1)N1CCC(=O)N(C2CC2)Cc2cc(F)ccc21 | 39.59
O=C(O)C(F)(F)F.O=C(O)C(F)(F)F.O=C(c1ccco1)N1C[C@@H]2OCCN(CCN3CCCC3)[C@@H]2C1 | -4.474
O=C(NC1CC1)c1cnc(-c2noc3cc(N4CCCCC4)ccc23)s1 | -8.735
COc1ccccc1[C@@H]1CN(Cc2ccncc2)C[C@H]1C(=O)O | 45.83
Cc1nc(CN2CCO[C@@H]3CN(Cc4ccccn4)CC[C@@H]3C2)cs1.O=C(O)C(F)(F)F.O=C(O)C(F)(F)F | -0.9653
